Measurements as given in PubChem BioAssay AID1006 (Sanford-Burnham Center for Chemical Genomics, 2008).
Screen size: about 200,000 compounds; about 3,000 (1.5%) were called active. The sample as a whole holds a higher share of actives than the screen did. Unmarked numbers belong to inactive results.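 How the source made its calls: active means inhibition above about 50% when tested at 10 µM (limit read from the data); inactive means the rest.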

The molecules below were run against Luciferin 4-monooxygenase (Photinus pyralis) (UniProt P08659) (assay: inhibition of purified FLuc reporter enzyme – biochemical, luminescence, ATPLite, artefact control for luciferase-based inhibitor screens, primary screen (AID 1006)). Conditions: ATPLite firefly luciferase biochemical luminescence, 10 min; at 10 µM; stronger effect = higher value.
Sequence of Luciferin 4-monooxygenase (Photinus pyralis) (P08659 whole entry, looked up): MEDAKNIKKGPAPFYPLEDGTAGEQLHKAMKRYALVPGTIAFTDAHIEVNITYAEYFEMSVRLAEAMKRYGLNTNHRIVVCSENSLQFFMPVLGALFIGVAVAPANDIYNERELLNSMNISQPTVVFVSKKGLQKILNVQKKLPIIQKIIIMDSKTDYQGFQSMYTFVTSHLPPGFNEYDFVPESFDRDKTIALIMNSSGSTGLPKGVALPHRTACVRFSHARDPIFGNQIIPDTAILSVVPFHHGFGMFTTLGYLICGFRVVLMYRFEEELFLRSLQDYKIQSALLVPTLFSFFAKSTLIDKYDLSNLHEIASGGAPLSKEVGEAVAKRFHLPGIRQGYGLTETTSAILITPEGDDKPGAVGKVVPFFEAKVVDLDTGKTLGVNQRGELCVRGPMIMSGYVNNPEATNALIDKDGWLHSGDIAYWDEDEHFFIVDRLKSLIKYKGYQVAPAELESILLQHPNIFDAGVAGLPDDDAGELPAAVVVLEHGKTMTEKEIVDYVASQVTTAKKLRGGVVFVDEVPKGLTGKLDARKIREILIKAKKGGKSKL
COc1ccc(-c2nc(SCC(=O)N3CCOCC3)n[nH]2)cc1 was tested, and the inhibition was 9.9%.
Work on O=C(O)C1C2CC2CN1C(=O)c1ccc(Cl)cc1Cl (configuration not stated) yielded an inhibition of -5%.
With Cc1cccc2cc3c(N)c(C(=O)N4CCCc5ccccc54)sc3nc12 the inhibition was -1.8%.
COc1ccc(-c2cc3ccc(OCc4nn[nH]n4)cc3oc2=O)cc1 was tested, and the inhibition was 81.4% (active).
In the case of N/C(=N\OC(=O)c1ccc2c(c1)OCO2)c1ccc(Br)cc1, the inhibition is reported as 60.6% (active).
Work on O=C(Oc1ccc([N+](=O)[O-])cc1)c1ccc(Cl)c(S(=O)(=O)N2CCCCC2)c1 yielded an inhibition of -5.6%.
N/C(=N\OC(=O)CCc1ccccc1)c1cccnc1 was tested, and the inhibition was 14.6%.
With COc1ccc(-n2ncc3c(N4CCCc5ccccc54)ncnc32)cc1 the inhibition was 54.9% (active).
In the case of S=c1[nH]nc(/C=C/c2ccccc2)o1, the inhibition is reported as 7.5%.
Molecule Cc1ccc(CN2CCN(Cc3ccc(OCCO)cc3)CC2CCO)o1 (configuration not stated) has an inhibition of -7%.
With COc1cc(/C=C/C(=O)OCC(=O)N2CCOCC2)ccc1OCC#N the inhibition was -6%.
CCc1c(C)sc(NC(=O)/C=C/c2ccc3c(c2)OCO3)c1C(=O)OC was tested, and the inhibition was 5%.
CCOc1ccc2nc(C(=O)N3CCCC(C)C3)sc2c1 (configuration not stated) was tested, and the inhibition was 56% (active).
With COc1ccc(-c2cc(C(=O)n3cnc4ccccc43)c3ccccc3n2)cc1 the inhibition was 36.7%.
COc1ccccc1-c1noc(CSc2nc(C)cc(=O)[nH]2)n1 showed an inhibition of -0.3%.
In the case of CCC(C)(C)C1CCC(=NNC(=O)c2ccc(Br)o2)CC1 (configuration not stated), the inhibition is reported as -7.3%.
Molecule O=C(O)CCCCc1nc2ccccc2s1 has an inhibition of 6.8%.
Molecule COc1ccc(/C=N/NC(=O)c2ccccc2)cc1OS(=O)(=O)c1ccccc1 has an inhibition of -2.1%.
COc1ccc(C(=O)NC(=S)Nc2ccc(N3CCCC3)cc2)cc1OC gave an inhibition of -14.5%.
For Cc1nc2ccc(NC(=S)N3CCC(C)CC3)cc2nc1C, the inhibition was -2.6%.
Work on CCOc1ccc(/C=C(/NC(=O)c2ccccc2)C(=O)NCCC(=O)O)cc1 yielded an inhibition of -10.4%.
Work on Cc1cc(F)ccc1S(=O)(=O)N1CCCOC1CNC(=O)C(=O)NCCC1=CCCCC1 (configuration not stated) yielded an inhibition of -3.9%.
CS(=O)(=O)Nc1cccc(-c2cn3ccccc3n2)c1 showed an inhibition of 16.8%.
For O=C1c2cccnc2C(=O)N1Cc1cccs1, the inhibition was -1.3%.
OCCNc1nc2ccccc2[nH]1 showed an inhibition of -5.9%.
Molecule COc1ccccc1CN(C)C(=O)C1(c2ccc(Cl)cc2)CC1 has an inhibition of -4.2%.
CC(Oc1ccccc1)C(=O)Nc1oc(-c2ccco2)c(-c2ccco2)c1C#N (configuration not stated) was tested, and the inhibition was -6.2%.
c1cc(-c2nn[nH]n2)ccc1CN1CCCCC1 was tested, and the inhibition was -3.9%.
CC1CCN(C(=S)c2ccc(-c3ccc(Cl)cc3Cl)o2)CC1 gave an inhibition of 3.9%.
For C/C(=N\OC(=O)c1ccccc1)c1c(C)nc2cc(C)ccn12, the inhibition was -3.4%.
Molecule c1ccc(Nc2nc(N3CCOCC3)c3ccccc3n2)cc1 has an inhibition of 2%.
COc1ccc(Br)cc1C(=O)NC(=S)Nc1cc(-c2nc3ccccc3[nH]2)ccc1C was tested, and the inhibition was 2.5%.
In the case of CC(C)C1Nc2c(C(=O)O)cccc2C(Nc2ccccc2C(=O)O)C1(C)C (configuration not stated), the inhibition is reported as 0.1%.
For O=C(Oc1ccccc1Cl)c1ccc(N2CCOCC2)c([N+](=O)[O-])c1, the inhibition was -14.3%.
In the case of CC1=C[C@H]2Cc3cc(C)cc(C)c3S(=O)(=O)[C@@H]2C=C1, the inhibition is reported as -5.9%.
Molecule COc1ccc(C2COC(=O)C2=N)c(NC(=O)c2ccccc2)c1 (configuration not stated) has an inhibition of -6.7%.
For Cc1nn(Cc2ccccc2)c(Cl)c1C(=O)OC1CCOC1=O (configuration not stated), the inhibition was -3.6%.
In the case of O=c1cc(CSc2ccc(Cl)cc2)nc(N2CCOCC2)[nH]1, the inhibition is reported as -3.7%.
With Cc1ccc2cc(CN(c3ccc(C)c(C)c3)S(C)(=O)=O)c(=O)[nH]c2c1 the inhibition was -3.5%.
In the case of Cc1onc(C(=O)NCc2ccc(F)cc2)c1[N+](=O)[O-], the inhibition is reported as 8%.
For Cn1c(=NC(=O)c2cnccn2)sc2ccccc21, the inhibition was 75.5% (active).
With Cc1ccc(NC(=O)c2cccs2)cc1S(=O)(=O)N(C)C the inhibition was 15.2%.
With O=C(/C=C/c1ccc(N2CCOCC2)cc1)c1ccccc1 the inhibition was 60.8% (active).
With Cc1ccc(C)c(CSc2nc(-c3ccco3)nc3c2c(=O)n(C)c(=O)n3C)c1 the inhibition was 0.1%.
CC(C)c1ccc(-c2nn[nH]n2)cc1 was tested, and the inhibition was 56.6% (active).
Work on COc1ccc(C2=NN(c3ccccc3)C(c3cccs3)C2)cc1 (configuration not stated) yielded an inhibition of 5.5%.
In the case of Cc1cc(C)c2nc(NC(=O)c3ccc4c(c3)OCO4)sc2c1, the inhibition is reported as -1.6%.
In the case of CCN(c1ccccc1)S(=O)(=O)c1ccc2[nH]c(=O)[nH]c2c1, the inhibition is reported as -6%.
Work on O=C(NCc1ccco1)c1cccn2c(=O)c3c4c(sc3nc12)CCCC4 yielded an inhibition of -5.5%.
With Cc1cc(C2=NNC(=Nc3ccc(S(=O)(=O)N4CCOCC4)cc3)SC2)c(C)n1CC1CCCO1 (configuration not stated) the inhibition was -3%.
O=C(CN1CCC(O)(c2ccccc2)CC1)Nc1ccc2c(c1)OCCO2 gave an inhibition of -7.8%.
For O=C(CN1CCc2ccccc21)NC(c1ccccc1)c1ccccc1, the inhibition was -10.6%.
In the case of CC(C)(C)c1csc(NC2=NS(=O)(=O)c3ccccc32)n1, the inhibition is reported as 77.2% (active).
With CC(C)N1C(=O)N(c2ccccc2)C(C)(O)CC1(C)C (configuration not stated) the inhibition was -5.4%.
Work on CC(=O)Nc1ccc(NC(=O)CSc2nnc(COc3ccccc3C)n2CC2CCCO2)cc1 (configuration not stated) yielded an inhibition of -2.3%.
Cc1c(NC(=O)CCC2CCCCC2)cc(C(=O)N2CCOCC2)cc1[N+](=O)[O-] gave an inhibition of -6.5%.
With Cc1cc(/C=C(/C#N)C(=O)Nc2ccc(Cl)cc2)c(C)n1-c1cccnc1 the inhibition was -3.9%.
Work on COc1cccc(-c2nc(S(=O)(=O)c3ccccc3)c(N3CCOCC3)o2)c1 yielded an inhibition of -0.7%.
With O=C(Nc1cccc(O)c1)c1ccc(C(=O)c2ccccc2)o1 the inhibition was 69.9% (active).
CN(C)/C=C(/C(=O)c1ccccc1)S(=O)(=O)c1ccc(Cl)cc1 gave an inhibition of -5.6%.
With O=C(CCN1C(=O)C2C3C=CC(C3)C2C1=O)Oc1ccc2ccccc2c1 (configuration not stated) the inhibition was -3.9%.
For O=Cc1ccc(OCc2cn3ccccc3n2)cc1, the inhibition was 50.3% (active).
In the case of CC(=C/c1ccccc1)/C=N/NC(=O)c1cc(C)oc1C, the inhibition is reported as 78.3% (active).
CCCn1c(=O)c(-c2ccccc2)c(O)c2ccccc21 showed an inhibition of 0.1%.
In the case of Cc1cc(NC(=O)CSc2nc3ccccc3n2CC(C)C)no1, the inhibition is reported as -5.3%.
COc1cc2c(C(=O)N3CCN(C)CC3)c(CSc3ccccc3)n(C)c2cc1Br gave an inhibition of -9.2%.
In the case of Cn1c(=NC(=O)CSCC(=O)N2CCCCC2)sc2ccccc21, the inhibition is reported as -5%.
CC(=O)Nc1ccc(S(=O)(=O)NC2(C(F)(F)F)C(=O)NC(C)=C2C#N)cc1 (configuration not stated) was tested, and the inhibition was -5.9%.
For CCCC(=O)Nc1cccc(-c2cn3ccsc3n2)c1, the inhibition was 40%.
With CCOc1ccc(C(=O)Nc2cccc(SC)c2)cc1 the inhibition was 62.1% (active).
For Cc1cccc(C)c1-n1c(C)cc(/C=C2\C(=O)NN(c3ccccc3)C2=O)c1C, the inhibition was 13.6%.
O=C(CCc1ccccc1)NNC(=O)c1ccc(Br)cc1 was tested, and the inhibition was -1.3%.
CCc1ccc2nc3sc(C(=O)Nc4nnc(CC)s4)c(N)c3cc2c1 was tested, and the inhibition was 51.9% (active).
For O=C(CSC(=S)N1CCOCC1)c1ccccc1, the inhibition was 72.6% (active).
With COc1ccc(OCc2cccc(C(=O)N3CCCC3)c2)cc1 the inhibition was 52.1% (active).
For NC1=NN(c2cccc(C(=O)O)c2)C(=O)C1, the inhibition was -2.1%.
In the case of Cc1ccsc1C(=O)OCC(=O)c1cc(C)n(CC2CCCO2)c1C (configuration not stated), the inhibition is reported as 90.3% (active).
Cc1ccnc(SCC(N)=O)n1 gave an inhibition of -1.6%.
CCC(=O)N1CCC(C(N)=O)(N2CCCCC2)CC1 showed an inhibition of -4.7%.
CCOc1ccc(N=Cc2c(O)n(-c3cccc(C)n3)c(=O)c3ccccc23)cc1 was tested, and the inhibition was -1%.
For Cc1cc2nc(C(F)(F)F)cc(-c3cccs3)n2n1, the inhibition was -2.2%.
In the case of O=C(CC1Nc2ccccc2NC1=O)Nc1ccccc1NC(=O)CC1Nc2ccccc2NC1=O (configuration not stated), the inhibition is reported as 7.9%.
With O=C(/C=C\NCC(=O)c1ccccc1)c1ccccc1 the inhibition was 14.5%.
With CCC(C)(C)c1ccc(OCC(=O)N(C)C)c(C(C)(C)CC)c1 the inhibition was -6.6%.
In the case of O=[N+]([O-])c1ccc2oc(-c3cccc(O)c3)nc2c1, the inhibition is reported as 53.2% (active).
CCN(CC)C(=O)c1ccc(O)c(OC)c1 gave an inhibition of -4%.
For COc1cccc(C(=O)Nc2ccc(NC(=O)c3ccco3)cn2)c1, the inhibition was 6.5%.
For O=C(CSc1nc(O)c(Cc2ccccc2)c(=O)[nH]1)Nc1nc2c(s1)CCCC2, the inhibition was -3%.
Molecule Cc1cc(C(=O)COC(=O)CCCN2C(=O)c3ccccc3C2=O)c(C)n1C has an inhibition of 8.4%.
In the case of Cc1ccc(OC(=O)c2cc3ccccc3o2)cc1, the inhibition is reported as 73.3% (active).
With CN(CCN1CCOCC1)Cc1nc(-c2ccc3c(c2)OCO3)no1 the inhibition was -5.1%.
CN1CCCC(OC(=O)COc2ccc(Br)cc2)C1 (configuration not stated) was tested, and the inhibition was -7.7%.
For Cc1ccc(NC(=O)C2(N3CCC3=O)CCCCC2)cc1, the inhibition was -9%.
With COc1cccc(CNC(=O)c2n[nH]c3ccccc23)c1 the inhibition was 51.1% (active).
COc1cccc(C(=O)NNC(=O)c2ccccc2Br)c1 gave an inhibition of 2.9%.
With O=C(/C=C/c1ccc2c(c1)OCO2)NCc1ccc(F)cc1 the inhibition was 1.2%.
Cc1cc(Br)ccc1SCC(=O)OCC(=O)NCc1ccc2c(c1)OCO2 showed an inhibition of -0.9%.
FC(F)(F)c1cnc(Oc2ccccc2-c2nnc(-c3ccc(Cl)cc3)o2)c(Cl)c1 was tested, and the inhibition was -1.6%.
With COc1ccc(-c2cn3ccsc3n2)cc1 the inhibition was 81.3% (active).
For c1ccc(-n2ncc3c(N4CCCC4)ncnc32)cc1, the inhibition was 73.9% (active).
O=C(Nc1cccnc1)c1noc2c1CCCCC2 was tested, and the inhibition was 57.5% (active).
With O=[N+]([O-])c1ccc2c(c1)C(N1CCOCC1)/C(=C/C1(O)CCCCC1)O2 (configuration not stated) the inhibition was 0.2%.
